Results reported in PubChem BioAssay (Tox21).
Records with an inconclusive call do not appear. Entries that show only a call come without a potency. Some compounds were tested as several samples or in several runs, with calls that do not always agree. Calls of active or inactive are those of the source. The call rests on the fitted dose curve; in most records, active means well fitted activation curve with a large enough effect in the repeat runs; inconclusive means weak or mixed curves; inactive means flat fitted curve, though single readings scatter.

Experiment: Caspase-3/7 induction in HepG2 cells by small molecules, qHTS assay (AID 1346978); further: nearly all actives have a fitted effect of over 15% in size
Conditions: HepG2 caspase-3/7 activation, Caspase-Glo luminescence, 17 h; series mostly up to 92.4 µM
From the text: National Center for Advancing Translational Sciences [NCATS] NIH Chemical Genomics Center [NCGC] U.S. Environmental Protection Agency [EPA] National Institutes of Environmental Health Sciences [NIEHS] National Toxicology Program [NTP] Assay overview: Apoptosis is a process of programmed cell death and plays a central role in the development of multicellular organisms. It is a highly regulated process and induces cell death by activating caspases, which are the members of cysteine aspartic acid-specific protease (caspase) family. Caspases involved in apoptosis are classified by their mechanism of action as initiator caspases (caspase-2, -8, -9 and -10) and executioner caspases (caspase-3, -6, and -7). Inhibition of apoptosis results in number of cancers, autoimmune diseases, inflammatory diseases and viral infection. To identify small molecule compounds that induce apoptosis, a homogeneous, luminescent Caspase-Glo 3/7 assay was used. Wild type HepG2 cells were used to screen Tox21 libraries for identifying caspase-3/7 activity inducers.
Assay Protocol Summary: HepG2 cells were dispensed at 2,000 per well in 5uL of culture medium into white solid bottom 1536-well plates (Corning Life Sciences, Corning, NY) using a Multidrop Combi (Thermo Scientific, Waltham, MA) dispenser. The assay plates were incubated at 37 C and 5% CO2 for 5hr, and then 23nL of compounds dissolved in DMSO and positive control were transferred using a Pintool station (Wako, San Diego, CA). The assay plates were incubated at 37C and 5% CO2 for 17hr. For caspase-3/7 activity read, 4uL of Caspase-Glo 3/7 reagent (Promega Corporation, Madison, WI) was added to each well of the assay plates using Flying Reagent Dispenser (FRD, Aurora Discovery, San Diego, CA) and incubated the assay plates at room temperature for 30min. The luminescence signal was quantified using a ViewLux plate reader (Perkin Elmer, Shelton, CT).
Potency means the concentration at half of the fitted maximal effect.

| SMILES | Potency |
| --- | --- |
| CC(C)CC(=O)CC(C)C | inactive |
| O=C(O)c1cc(=O)c2c(OCC(O)COc3cccc4oc(C(=O)O)cc(=O)c34)cccc2o1 | inactive |
| O=C(O)c1ccccc1C(c1ccc(O)cc1)c1ccc(O)cc1 | inactive |
| O=S1(=O)CC=CC1 | 59 µM (active) and inactive |
| c1ccc2c(c1)ccc1ccccc12 | inactive |
| CC(=O)Nc1ccccc1 | inactive |
| CCCCCCCC(=O)OC | inactive |
| O=C1CCC(N2C(=O)c3ccccc3C2=O)C(=O)N1 (stereo not given) | inactive |
| CCCCC(CC)CO (stereo not given) | inactive |
| CCCCC(CC)COC(=O)CCCCC(=O)OCC(CC)CCCC (stereo not given) | inactive |
| CC(=O)Nc1cccc(O)c1 | inactive |
| O=C(O)c1cc(O)c(O)c(O)c1 | inactive |
| c1ccc(OCCOc2ccccc2)cc1 | inactive |
| CC(=O)CC(=O)Nc1ccccc1C | inactive |
| CCc1ccc(CCOc2ccc(CC3SC(=O)NC3=O)cc2)nc1 (stereo not given) | inactive |
| COCCCOc1ccnc(CS(=O)c2nc3ccccc3[nH]2)c1C (stereo not given) | inactive |
| COc1ccc(Nc2ccccc2)c(C)c1 | inactive |
| O=C(Oc1ccccc1)c1ccccc1 | inactive |
| C=CCNC(N)=S | inactive |
| O=c1[nH]c(=O)n([C@H]2C[C@H](O)[C@@H](CO)O2)cc1Br | inactive |

| SMILES | Potency |
| --- | --- |
| O=c1[nH]c(=O)n([C@H]2CCCO2)cc1F | inactive |
| Nc1ccccc1[N+](=O)[O-] | inactive |
| CCCC(C)=O | inactive |
| Cc1ccc2oc(=O)ccc2c1 | inactive |
| O=C(O)[C@H](O)[C@@H](O)[C@H](O)[C@H](O)CO | inactive |
| CC1CCC2CC1C2(C)C (stereo not given) | inactive |
| OCCOCCOCCO | inactive |
| C=C(C)C(=O)O[C@H]1C[C@@H]2CC[C@@]1(C)C2(C)C | inactive |
| O=C(O)c1cc(C(=O)O)cc(S(=O)(=O)O)c1 | inactive |
| Oc1cccc2ccccc12 | inactive |
| CCCCC(CC)COC(=O)CS (stereo not given) | inactive |
| CCCCCCOCCO | inactive |
| O=C(CC(C(=O)OC1CCCCC1)S(=O)(=O)O)OC1CCCCC1 (stereo not given) | inactive |
| COS(C)(=O)=O | inactive |
| CCCCCCCCCCCCS | inactive |
| NNc1nncc2ccccc12 | inactive |
| O=C(OCCOCCOC(=O)c1ccccc1)c1ccccc1 | inactive |
| O=C(O)c1ccc(C(=O)O)cc1 | inactive |
| CC[C@H](C)C(=O)O[C@H]1C[C@@H](C)C=C2C=C[C@H](C)[C@H](CC[C@@H]3C[C@@H](O)CC(=O)O3)[C@H]21 | 55.2 µM (active) and inactive |
| C/C=C1/CC2C=CC1C2 (stereo not given) | inactive |
